# Source: PubChem (The Scripps Research Institute Molecular Screening Center)
# MITF primary = inhibitors of human MITF. actives 0.91% (n = 650,000). inhibition, % at 2.6 µM. AID 1259374. O75030. AlphaScreen MITF homodimerization, bead proximity signal; in the data active means inhibition above about 50%
# TEAD-YAP inh = TEAD-YAP interaction inhibition. AID 1259422. HEK-TIYL cells, TEAD-Gal4/YAP UAS-luciferase luminescence. actives 1.4% (n = 640,000). inhibition, % at 9.12 µM; in the data active means inhibition above about 32%
# GPR151 activ = human GPR151 activation; Q8TDV0; PathHunter beta-arrestin GPR151 cells, luminescence; activation, % at 11.2 µM; actives 1% (n = 650,000); AID 1508602; in the data active means activation above about 4.9%
# Target sequence (Q8TDV0 whole entry, looked up): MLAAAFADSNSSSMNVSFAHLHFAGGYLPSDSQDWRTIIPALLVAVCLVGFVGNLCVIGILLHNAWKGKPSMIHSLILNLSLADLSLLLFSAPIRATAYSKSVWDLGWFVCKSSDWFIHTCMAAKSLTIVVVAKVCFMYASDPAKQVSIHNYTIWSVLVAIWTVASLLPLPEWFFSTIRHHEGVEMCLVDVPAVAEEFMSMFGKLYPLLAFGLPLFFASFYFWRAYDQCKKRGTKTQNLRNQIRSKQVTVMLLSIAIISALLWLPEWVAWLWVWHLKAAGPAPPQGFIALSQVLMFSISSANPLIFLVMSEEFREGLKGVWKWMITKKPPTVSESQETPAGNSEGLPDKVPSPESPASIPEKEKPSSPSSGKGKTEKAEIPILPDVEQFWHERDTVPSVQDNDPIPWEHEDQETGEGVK
# FBW7 activator = human FBW7 E3 ligase activation, primary screen | Q969H0 | AlphaScreen FBW7–phospho-cyclin E peptide binding, activator screen | normalized activity (activation), % at 26.1 µM | actives 0.13% (n = 650,000); in the data active means normalized activity above about 1.9%;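 further: purified mutant Fbw7 with reduced substrate affinity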
# MITF inh conf = confirmation of human MITF inhibitors; shares compounds with MITF primary; AlphaScreen MITF homodimerization, biotin/His-MITF beads; inhibition, % at 2.6 µM; actives 16% (n = 4,700);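 active means inhibition above a cutoff derived from the DMSO control wells, cut at about 28% in these data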;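 further: inhibitors lower the bead chemiluminescence by keeping MITF from dimerizing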
# AlphaScreen DR = counter-screen: compounds optically interfering with AlphaScreen | shares compounds with MITF primary | AlphaScreen optical interference counterscreen, cell-free | IC50, µM | actives 6% (n = 480) | AID 1259373; call rule not given here
# AS interf ctr = optically interferes with AlphaScreen signal | shares compounds with MITF primary | LysRS AlphaScreen counterscreen, signal interference, triplicate | inhibition, % at 2.6 µM | actives 7.6% (n = 4,700);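 active means inhibition above a cutoff derived from the DMSO control wells, cut at about 30% in these data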
# Numbers stand for hits; – = inactive; · = no result given. Rows were chosen to be rich in hits. Some 3.5% of all compounds tested hit in one or more screens of this group.
SMILES,MITF primary,TEAD-YAP inh,GPR151 activ,FBW7 activator,MITF inh conf,AS interf ctr,others
CCOC(=O)/C(Br)=N\Nc1ccc(C)cc1,84,–,–,–,–,–,
Cc1cc(C)cc(NC(=O)c2cc3nc(-c4ccc5c(c4)OCO5)cc(C(F)(F)F)n3n2)c1,–,–,–,–,·,·,
Cc1cc(NC2CCN(Cc3ccccc3)CC2)nc(N2CCOCC2)n1,–,–,–,–,·,·,
OCCCNc1ncnc2sccc12,–,–,–,–,·,·,
Cc1ccc(S(=O)(=O)N2CCc3ccccc32)cc1C(N)=O,–,–,–,–,·,·,
NC(=O)c1ccccc1NC(=S)NC(=O)/C=C/c1ccco1,53.8,41.2,–,–,69.9,–,AlphaScreen DR=–
COc1cccc2c(SCC(=O)N/N=C/c3ccc(O)cc3O)cc(C)nc12,–,–,–,–,·,·,
Nc1ncnc(N/N=C/c2cc([N+](=O)[O-])ccc2OC(F)F)c1[N+](=O)[O-],–,–,–,–,·,·,
CCC(=O)Nc1ccccc1C(=O)Nc1ccccn1,·,·,–,·,·,·,
Cc1ccc(-c2csc3nc(CN(C)C4CCN(C)CC4)[nH]c(=O)c23)cc1,59,–,–,–,–,–,
CSc1ccc(C2N=C(c3ccccc3)NO2)cc1 (configuration not stated),–,–,–,–,·,·,
Cc1ccc(C(C)C)c(OCCCCN2CCNCC2)c1,75.4,–,–,–,–,–,
COc1cc(CNC2CCCc3ccccc32)cc(OC)c1O (configuration not stated),57.2,–,–,–,–,–,
CCOc1ccc(CN2CCN(Cc3cccnc3)CC2)cc1,54.9,–,–,–,35.2,–,AlphaScreen DR=–
CCOc1ccc(/C=C/C(=O)Nc2nc3ccc(S(C)(=O)=O)cc3s2)cc1OC,73,–,–,–,–,–,
CCCCC/C=C/C=C1/C(=O)C=C[C@@H]1C/C=C\CCCC(=O)NCCCCCNC(=O)CCCCC1SC[C@@H]2NC(=O)N[C@H]12 (some centres not stated),123.6,·,–,·,123.6,100.6,
COc1ccccc1NC(=O)NC1(C(=O)NCc2ccncc2)CCCCC1,–,–,–,–,·,·,
CCc1cc2c(NCc3ccccc3)ncnc2s1,–,–,–,–,·,·,
COc1ccc(OC)c(NC(=O)COc2ccccc2C(C)(C)C)c1,–,–,–,–,·,·,
CC(Nc1cc(N2CCN(C(=O)c3cc(F)c(F)cc3Cl)CC2)ccc1[N+](=O)[O-])c1ccccc1 (configuration not stated),–,–,–,–,·,·,
CNC(=O)COc1cc(-c2cn[nH]c2)ccc1NC(=O)C1COc2ccc(OC)cc2C1 (configuration not stated),66,–,–,–,52,–,AlphaScreen DR=–
COc1ccc2c3c(cccc13)C(=O)N(C)C2=O,67,–,–,–,76,–,AlphaScreen DR=–
O=S(=O)(c1ccc(F)cc1)N1CCN(C2CCCCC2)CC1,84.8,–,–,–,–,–,
CCc1cc(=O)oc2cc(OC)c(Cl)cc12,88,–,–,–,–,–,
CCCCOc1ccc(C(=O)N/C(=C/c2ccc(OC)cc2)C(N)=O)cc1,–,–,–,–,·,·,
SMILES,MITF primary,TEAD-YAP inh,GPR151 activ,FBW7 activator,MITF inh conf,AS interf ctr,others
N#Cc1ccc(C(=O)Nc2ccc(Br)cc2)c(F)c1,–,–,–,–,·,·,
COc1ccc(CN2CCN(C3CCCC3)CC2)c(OC)c1,66,–,–,–,–,–,
Cc1cccc(CN2CCN3C(=O)[C@H](CC(C)C)N(C)C(=O)[C@H]3C2)n1,–,–,–,–,·,·,
COc1ccc(Cl)cc1C(=O)N(C)Cc1ccccc1,–,–,–,–,·,·,
O=C(Cn1cnc2c(-c3ccc(F)cc3)csc2c1=O)NCCc1ccccc1,–,–,–,–,·,·,
Cn1c(=O)[nH]c(=O)c2c1nc(Cl)n2CC(N)=O,82.3,–,–,–,–,–,
CCOc1ccc(-n2nc3ccc(NC(=O)c4cccc([N+](=O)[O-])c4)cc3n2)cc1,–,–,–,–,·,·,
COc1ccc(C2=NN(C(=O)c3ccccc3)C(c3cccc([N+](=O)[O-])c3)C2)cc1 (configuration not stated),–,–,–,–,·,·,
COc1cccc(/C=N/NC(=O)COc2ccccc2)c1O,–,–,–,–,·,·,
COc1ccc(CN2CCN(Cc3ccccc3F)CC2)cc1OC,79,–,–,–,–,–,
COc1cc(OC)c2c(c1)C1C=CCC1C(c1ccc(OC)c([N+](=O)[O-])c1)N2 (configuration not stated),–,–,–,–,·,·,
O=C(CSc1nnc(-c2cccc(Cl)c2)o1)Nc1ccccc1,82,–,–,–,–,–,
Cc1cc([N+](=O)[O-])ccc1S(=O)(=O)N1CCOCC1,–,–,–,–,·,·,
CCOCCC(=O)Nc1ccccc1F,–,–,–,–,·,·,
COc1cc(-c2nc(Nc3ccccc3Cl)c3ccccc3n2)cc(OC)c1OC,–,–,–,–,·,·,
CCN(CC)C(=O)C1CCCN(c2nc(NCCOc3ccccc3)c3ncn(Cc4ccc(C(F)(F)F)cc4)c3n2)C1 (configuration not stated),–,–,–,–,·,·,
COc1ccc(N(Cc2cccs2)C(=O)CCl)cc1,–,–,–,–,·,·,
OCCN1CCN(c2cc(-c3ccccc3F)nc(-c3ccccc3)n2)CC1,53,–,–,–,–,–,
COc1ccc([N+](=O)[O-])cc1/C=N/N(CCO)C1=NS(=O)(=O)c2ccccc21,–,–,–,–,·,·,
CC1CN(CCOc2ccc(Br)cc2Cl)CC(C)O1 (configuration not stated),51,–,–,–,–,–,
Cc1cc([N+](=O)[O-])ccc1NC(=S)NC(=O)c1ccco1,–,–,–,–,·,·,
COCCCNCCOCCOc1c(C)cc(C)cc1Cl,52,–,–,–,–,–,
Cc1ccc(Cn2c(=N)n(CC(O)COc3ccc(Cl)cc3)c3ccccc32)cc1 (configuration not stated),64,–,–,–,–,–,
CC(C)(C)NCC(=O)Nc1c2c(nc3c1CCC3)CCC2,–,–,–,–,·,·,
COc1ccc(CN2CCN(C(=O)c3cccnc3)CC2)cc1Br,59.5,–,–,–,–,–,
SMILES,MITF primary,TEAD-YAP inh,GPR151 activ,FBW7 activator,MITF inh conf,AS interf ctr,others
c1ccc(CN2CCC(NCc3ccncc3)CC2)cc1,63,–,–,–,–,–,
O=S(=O)(c1ccc(S(=O)(=O)N2CCC3(CC2)OCCO3)cc1)N1CCCC1,–,–,–,–,·,·,
CN(C)c1ccc(NC2CC(=O)N(c3ccc(O)cc3)C2=O)cc1 (configuration not stated),71,–,–,–,30,31,
CN1C(=O)C(C)(C)COc2cc(NC(=O)Nc3ccc4c(c3)OCO4)ccc21,–,–,–,–,·,·,
Cc1cc(S(=O)(=O)N2CCN(CCC(=O)O)CC2)ccc1Br,53.6,–,–,–,–,–,
COc1ccc(-c2noc(CCC(=O)Nc3ccccc3[N+](=O)[O-])n2)cc1OC,–,–,–,–,·,·,
